Screening results from PubChem BioAssay.
DT40 TDP1 no CPT – qHTS for Inhibitors of human tyrosyl-DNA phosphodiesterase 1 (TDP1): qHTS in cells in absence of CPT; Potency, µM (top dose mostly 46.2 µM), for inactives: at the highest dose activity change, negative = growth inhibition, most hits filed as inhibitors; DT40 Tdp1-/- hTDP1 cells, no CPT, ATP luminescence, 48 h; 15% of 420,000 active; note: potency is the fitted concentration of half-maximal effect; nearly all actives have a fitted effect of over 55% in size
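Seeded 400 DT40-hTDP1 cells/well (vehicle DMSO, no 20 nM CPT); pinned compounds; ≥48 hr at 37 °C; CellTiter-Glo luminescence as viability measure.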
uPA generation – blocks generation of uPA at the cell surface; 0.31% of 330,000 active; cell surface uPA generation assay, qHTS; Potency, µM (series often up to 38.3 µM), for inactives: at the top dose activity change, negative = inhibition, actives largely listed as inhibitors; AID 540303; active = well fitted inhibition curve with a large enough effect; inconclusive = small, poorly fitted or top-dose-only effect; inactive = no such curve, though single readings can be large or run the other way; tested in mouse RAW 264.7 cells; note: potency is the fitted concentration of half-maximal effect; nearly all actives have a fitted effect of over 55% in size
IL-1B inflam inh – blocks inflammasome-driven IL-1 beta release; activity change, % at 57.5 µM; THP-1 LPS/ATP IL-1B secretion, AlphaLISA, 16 h; active compounds read low; 4.7% of 360,000 active; in the data active = activity change below about -50%; inconclusive = mostly about -30% to -49%
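THP-1 cells pretreated 1 hr with compounds (up to 57.5 uM final), then stimulated with LPS (250 ng/mL final) plus ATP (1.25 mM final); secreted IL-1B measured by AlphaLISA after 16 hr, decreased signal indicating inhibition.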
HT1080NT lethal – kills 2HG-producing HT-1080-NT fibrosarcoma cells. HT-1080-NT fibrosarcoma viability, CellTiter-Glo ATP luminescence, 48 h. Potency, µM (top dose mostly 46.1 µM), without a hit: at the highest dose activity, negative = less viability, usual class: cytotoxic. 1.6% of 360,000 active;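 note: NT is the 2HG producing partner of a matched IDH1 knockdown line; potency is the fitted concentration of half-maximal effect; 0% = DMSO-treated cells and -100% = media-only wells without cells; nearly all actives have a fitted effect of over 55% in size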
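Read-out is CellTiter-Glo luminescence after 10 minutes at room temperature, following 48 hours' compound treatment of HT-1080-NT cells (750 cells/well, RPMI, 5% FBS, 37 degrees C).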
HT1080 IDH1KD tx – HT-1080 IDH1 knockdown cell toxicity (counter line); HT-1080 IDH1 knockdown viability, ATP luminescence, 48 h; Potency, µM (highest dose often 46.1 µM), inactives show top-dose activity, negative = toxicity, usual class: cytotoxic; 2% of 360,000 active; AID 686971;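 note: potency is the fitted concentration of half-maximal effect; 0% = DMSO wells and -100% = cell-free medium wells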
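Cytotoxicity counter-line: IDH1KD HT-1080, 48 h, CellTiter-Glo. Curves classed by r2, magnitude and activity.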
TDP1 cell CPT – growth inhibition of DT40 Tdp1-/-;hTDP1 cells with camptothecin (screen for TDP1 inhibitors); AID 686979; chicken DT40 Tdp1-/-;hTDP1 cells + 20 nM CPT, ATP luminescence, 48 h; Potency, µM (titrated, usually from 46.2 µM), for the others: at the top dose activity change, negative = growth inhibition, hits mostly inhibitors; 12% of 420,000 active; note: potency is the fitted concentration of half-maximal effect; nearly all actives have a fitted effect of over 55% in size
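Chicken DT40 Tdp1-/- cells stably complemented with human TDP1 were seeded at 400 cells/well in medium containing 20 nM camptothecin, exposed to pin-transferred compounds, and grown at 37 °C for at least 48 hr. Viability was read as ATP luminescence.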
Numbers without * were called inactive; ? = inconclusive; nt = no result given; [ ] = dose if it differs, or a comment. Shown are actives, neighbours in structure and some others; about 19% of the full set was active somewhere. Unless noted, calls come from the whole dose curve; as a rule, active = well fitted curve in the direction sought with a large enough effect; inconclusive = small, poorly fitted or top-dose-only effect, or another doubt; inactive = no such curve, though single readings can be large; an effect the other way counts as inactive or inconclusive. Unless noted, % is set by controls: 0 for no effect and ±100 for the full control effect.

SMILES	DT40 TDP1 no CPT	uPA generation	IL-1B inflam inh	HT1080NT lethal	HT1080 IDH1KD tx	TDP1 cell CPT
Cc1noc(C)c1CSCC(=O)N1CCN(c2ccc(F)cc2)CC1	18µM*	-4%	0	2%	-13%	?
O=C(COC(=O)c1ccc(O)cc1O)c1ccc(Cl)cc1	-17%	0%	2	-12%	-3%	-20%
COc1cnc(-c2ccccc2)nc1Oc1cccc(C)c1	?	-9%	-1	-2%	-6%	?
O=C(c1ccco1)N1CCN(c2c([N+](=O)[O-])nn(-c3cccc(Cl)c3)[n+]2[O-])CC1	?	-23%	41	-2%	13%	16µM*
O=C(Nc1ccc(F)c(F)c1)c1cc(S(=O)(=O)NCc2ccc3c(c2)OCO3)ccc1F	-21%	nt	nt	nt	nt	-8%
Cc1cccc(NC(=O)CSc2nc(=O)n(CCCN3CCOCC3)c3c2CCCC3)c1C	1%	nt	-17	2%	4%	-25%
CC(C)c1ccc(NC(=O)Cc2ccc(NC(=O)N3CCCCc4ccccc43)cc2)cc1	21µM*	nt	nt	nt	nt	18µM*
O=C(CCc1nc2ccccc2[nH]c1=O)N/N=C/c1ccccc1	-22%	1%	-3	10%	10%	-11%
Cc1ccc(-c2cc3c(N4CCN(c5cc(C)ccc5C)CC4)nccn3n2)cc1	21µM*	nt	nt	nt	nt	23µM*
CCN(CC)CCCOc1ccc(Cl)c(Cl)c1	?	-4%	-73*	-2%	-20%	-28%
COc1ccc(NC(=O)c2cc3c(=O)n(Cc4ccco4)ccc3nc2C)cc1	?	nt	nt	nt	nt	-7%
CCOC(=O)C1CCN(C(=O)c2ccc(C)c(NC(=O)c3nsc4ccccc34)c2)CC1	23µM*	nt	nt	nt	nt	?
COc1ccc(NC(=S)N/N=C/c2cccn2Cc2ccc(F)cc2Cl)cc1	10µM*	-4%	17	-15%	-11%	23µM*
O=C(NCC12CC3CC(CC(C3)C1)C2)c1cc2nc(-c3ccc(F)cc3)cc(C(F)(F)F)n2n1	-12%	nt	nt	nt	nt	4%
Cc1c(C(=O)N2CCC(C(=O)Nc3ccc(F)cc3)CC2)sc2nc[nH]c(=O)c12	-9%	nt	nt	nt	nt	-1%
CC(C)n1ncc2c(C(=O)N3CCN(c4ccccc4)CC3)cc(-c3ccccc3)nc21	?	4%	-9	-27%	?	?
COc1cc(OC)c(NC(=O)NC(C)c2c(-n3cccc3)sc(C)c2C)cc1Cl (stereo not drawn)	-20%	nt	nt	nt	nt	-25%
CC1(C)Cc2nc(NC3CCCCC3)c(C#N)cc2CO1	23µM*	1%	-15	8%	-1%	?
O=C(c1cc(COc2c(F)cccc2F)on1)N1CCC(c2ccncc2)CC1	9.2µM*	-4%	?	?	-26%	9.2µM*
CCCOc1ccccc1/C=C(\C#N)C(=O)Nc1cccnc1	-11%	1%	-15	?	15%	-3%
CCN1/C(=C2\C(=O)N(C)C(=S)N2C)C=Cc2cc(C)ccc21	?	1%	-20	-19%	-16%	?
COc1ccc(Cl)cc1Nc1cc(C)nc2ccccc12	15µM*	?	?	-29%	-27%	?
O=C(/C=C/c1ccc(Cl)cc1)N1CCN(c2c(Cl)cccc2[N+](=O)[O-])CC1	15µM*	2%	-76*	-29%	-24%	?
COC(=O)[C@@]12C[C@@H](CC(=O)NCCC(C)C)C(=O)N(Cc3cccc4ccccc34)C1=CCC(C)(C)C2	21µM*	nt	-20	?	?	?
COCc1ccc(CN2CCOc3c(cc(-c4ccc(SC)cc4)cc3OC)C2)o1	-21%	nt	nt	nt	nt	1%[9.04 µM]
SMILES	DT40 TDP1 no CPT	uPA generation	IL-1B inflam inh	HT1080NT lethal	HT1080 IDH1KD tx	TDP1 cell CPT
O=S(=O)([O-])CCC[N+]1(CC#Cc2ccccc2)CCCCC1	15µM*	-2%	5	-1%	0%	16µM*
O=C(NCCCN1CCCCCC1)c1ccc2c(Cl)c3c(nc2c1)CCCC3	-75%	-7%	-71*	-9%	?	-90%
COc1ccc(NC(=O)C[C@H]2C(=O)N(CCc3ccccc3)C[C@@H]2Cc2ccccc2)cc1	?	nt	-9	-17%	-11%	-23%
Cc1nc2sccn2c(=O)c1S(=O)(=O)Nc1cc(C(F)(F)F)ccc1Cl	-27%	nt	nt	nt	nt	-5%
COC(=O)Cc1c(C)c2ccc(OC3CCCCC3=O)c(C)c2oc1=O (stereo not drawn)	18µM*	-10%	-26	-24%	-13%	?
CC1CCCCN1CC(O)COCCC12CC3CC(CC(C3)C1)C2 (stereo not drawn)	18µM*	0%	-61*	?	?	15µM*
O=C(Nc1cccc(-c2nc3ccccc3o2)c1)c1cc([N+](=O)[O-])ccc1N1CCOCC1	8.2µM*	nt	nt	nt	nt	?
Cc1ccc(NC(=O)CSc2nnc3[nH]c(=O)cc(-c4ccccc4)n23)cc1Cl	4%	nt	nt	nt	nt	-7%
Cc1ccc(S(=O)(=O)c2nnn3c2nc(N2CCOCC2)c2ccccc23)cc1C	-7%	-8%	-66*	14%	-1%	-27%
O=C(c1ccc(NS(=O)(=O)c2ccc3[nH]c(=O)[nH]c3c2)cc1)N1CCN(c2ccccc2O)CC1	-9%	0%	12	4%	6%	-2%
Cc1ccc(NC(=O)CN(C)C(=O)COc2cccc3cccnc23)cc1	2.9µM*	-3%	-6	-2%	-1%	3.7µM*
Cc1ccc(C)c(OCCC(=O)OCC(=O)Nc2ccc(Cl)cn2)c1	-9%	2%	43	8%	9%	-5%
CCCNC(=O)c1ccc(N2CCC3(CC2)CC(c2cccc(Br)c2)=NO3)c([N+](=O)[O-])c1	8.2µM*	-19%	?	-13%	-14%	6.5µM*
Cc1cccc(C)c1NC(=O)c1sccc1SCC#N	?	nt	7	3%	-9%	11µM*
Cc1cccc(Cn2c(C)c(C)c3cc(C(=O)NCc4ccco4)ccc32)c1	23µM*	nt	nt	nt	nt	16µM*
CCOc1ccc2nc(SCC(=O)N(CCOC)c3c(N)n(Cc4ccccc4)c(=O)[nH]c3=O)[nH]c2c1	-10%	-21%	19	-11%	-8%	-12%
